Assay results: ChEMBL document CHEMBL4513216, “Probing the Open Global Health Chemical Diversity Library for Multistage-Active Starting Points for Next-Generation Antimalarials” (ACS Infect Dis, 2020)
Screen size: about 65,000 compounds; about 2,100 (3.2%) showed an effect of 50% or more. The median lay at about -52%. What follows is part of a selection rich in strong results, with near analogues and random picks from the rest.

tested on: Plasmodium falciparum; assay: Screen against P. falciparum Asexual Blood Stage (ABS), at 5uM; type: functional, Dd2; settings: tested at 5 uM

| Structure (SMILES) | INHIBITION |
| --- | --- |
| Cc1ccc([C@]2(O)CC[C@H]3CN(Cc4cccc(Cl)c4Cl)C[C@H]32)nc1 | -9.78% |
| CC(C)n1ccnc1CN1CCCN(C(=O)c2cnc[nH]2)CC1 | 60.4% |
| CCC[C@@H]1CN(Cc2cc3c(cc2OC)OCO3)C[C@H]1C(=O)O | -43.7% |
| Cc1nc(CN2CCCC(N(C)Cc3c(C)noc3C)C2)no1 (configuration not stated) | 58.6% |
| O=C(CCO)N1CCC2(CCc3ccc(-c4ccoc4)cc32)CC1 | -76.5% |
| COc1cc(CN(C)Cc2cccnc2)c(SC)cc1OC | -61.6% |
| CCCNC(c1ccc(F)cc1)c1cccnc1 (configuration not stated) | 35.6% |
| CN(C)c1cccc(C(=O)N2C[C@@H]3CC[C@H]2CN(C(=O)C2CCC2)C3)c1 | -111% |
| Cc1c(C)n(CC(O)CN2CCCCCC2)c2c(Cl)cccc12 (configuration not stated) | 51.6% |
| Cc1noc(C(C)C)c1C(=O)NCC1CCCN1Cc1ccccc1 (configuration not stated) | 65.7% |
| Cc1cnn(CC(C)NCc2nc(-c3cccs3)no2)c1 (configuration not stated) | -73.4% |
| COc1cc(N2C[C@@H]3COC[C@]3(COc3ncccc3F)C2)ncn1 | -25.8% |
| Cc1cc(C(=O)N2CCc3nc4sc(C)cc4c(=O)n3CC2)on1 | -73.5% |
| CC(=O)N1[C@H](CN(C)C)C[C@@H]2CN(C(=O)c3ccno3)CC[C@@H]21 | 22.2% |
| CN(C)Cc1cccc(-c2cccnc2C(=O)NCc2cn(C)cn2)c1 | -167% |
| O=C(NCCn1ccnc1)N1CCCC1c1ccsc1 (configuration not stated) | -159% |
| O=C(C1CC1)N1CCc2ccccc2C12CCNCC2 | -55.8% |
| Cc1sc2nc(CCN)nc(N3CCS(=O)(=O)CC3)c2c1C | -119% |
| Cc1cnn(CC(=O)N2CCC(Nc3ccc(C)nn3)CC2)c1 | 56.7% |
| Cc1nc(CNC(=O)c2ccc3c(c2)nc(N2CCOCC2)n3C)cs1 | -33.8% |
| O=C([C@H]1CCCO1)N1CCC2(CCCN(CCOc3ccccc3)C2)C1 (some centres not stated) | -41% |
| CN(CC1CCN(CCO)CC1)CC(O)c1ccc(F)cc1 (configuration not stated) | 69.1% |
| COCC1CN(C(=O)COc2ccccc2)Cc2ncn(C)c21 (configuration not stated) | -14.4% |
| c1ccc(CN2CCn3c(Cn4cncn4)cnc3C2)nc1 | -53.9% |
| CS(=O)(=O)Nc1ccn(Cc2ccc(Cl)cc2)n1 | -58.2% |
| CC(O)CNCc1ccccc1C(F)(F)F (configuration not stated) | -46.2% |

| Structure (SMILES) | INHIBITION |
| --- | --- |
| Clc1ccc(CN2CCC(C3CCN(Cc4cccnc4)CC3)C2)cc1 (configuration not stated) | 64.4% |
| CC(CNC(=O)c1cnc[nH]1)Oc1ccccc1Br (configuration not stated) | -61.4% |
| CCc1nc(CNc2cc(C)nc(-c3cccnc3)n2)cs1 | -19.9% |
| Cc1cc(C)n(C2CN(CC(O)c3ccc(F)cc3)C2)n1 (configuration not stated) | 62.8% |
| CC(C)CC(=O)NCC1CCC(C(c2ccccn2)N(C)C)CC1 (configuration not stated) | -110% |
| CC(C)CN1CCCC1c1ccc(C(=O)Nc2cn(C)nn2)s1 (configuration not stated) | 52.9% |
| Cn1cccc1C(=O)N1CCC2(CCN2c2ncccn2)C1 (configuration not stated) | -28.5% |
| CC(C)(C)n1ncc2c1CCCC2NCc1ccc2c(c1)CCO2 (configuration not stated) | -0.776% |
| COc1nccnc1N1CCC(C(=O)O)(n2ccc(C(C)(C)C)n2)CC1 | -5.61% |
| CN(C)c1cc(CNC(=O)c2cc(Cl)ccn2)ccn1 | -158% |
| COc1ccc(CCNC(=O)C(C)Nc2ccc(C)c(C)c2)cc1 (configuration not stated) | -52% |
| O=C1CCCC2(CCN(C(=O)c3cnccn3)CC2)N1 | -96.5% |
| O=S(=O)(c1ccc(Cl)s1)N1CCN(Cc2nc(-c3ccco3)cs2)CC1 | -66% |
| c1ccc(CN2CCc3c(COCc4ccncc4)cncc3C2)nc1 | -14.6% |
| Cc1cccc(-n2ncc3c2CCCC3NCC(C)(C)CO)c1C (configuration not stated) | -58.1% |
| CCc1noc(CN(CC)C(=O)C2CC(=O)N(Cc3ccncc3)C2)n1 (configuration not stated) | -125% |
| c1ccc2c(c1)N(CC1CCOC1)CC21CCN(c2cnccn2)CC1 (configuration not stated) | 69.9% |
| O=S(=O)(c1cccs1)N1CC[C@H]2[C@H]1CCN2CC1CC1 | 57.7% |
| CC(C)(C)c1ncc(C(=O)NCc2ccccc2CN2CCCC2)s1 | -23.4% |
| CC(C)c1nn(C)c(N(C)C)c1CNCc1ccccc1CO | 44.8% |
| Cc1ncccc1Oc1nccnc1C1CCCN(C(C)C)C1 (configuration not stated) | -26.3% |
| O=C1c2cc(Br)cc(Br)c2OCC1(CN1CCCC1)CN1CCCC1 | -65.9% |
| CCCNCc1cn(C)nc1-c1cccnc1 | -21.6% |
| OC(c1ccccc1)C1CCN(Cc2csc(-c3ncccn3)n2)CC1 (configuration not stated) | -49.1% |
| CCn1cnnc1CNC(=O)c1cc(Cl)ccc1F | -20.1% |
| Cc1nc(CN2CCN(CCCc3nc4ccccc4o3)CC2)no1 | -77.4% |
